The values that follow come from PubChem BioAssay AID1851 (National Center for Advancing Translational Sciences (NCATS), 2009).

SMILES strings stand for the structures. Hit rate of the full screen: of about 16,000 compounds, about 5,800 (36%) were called active. Not shown: some 23% with an inconclusive outcome. Calls come from the whole dose curve; as a rule, active = well fitted curve in the direction sought with a large enough effect; inconclusive = small, poorly fitted or top-dose-only effect, or effect the other way; inactive = no such curve, though single readings can be large or run the other way. This is one part of the list.
% is set by controls: 0 for no effect and ±100 for the full control effect.

In the experiment the target is Cytochrome P450 2C19 (Homo sapiens) (UniProt P33261). Kind of experiment: Cytochrome panel assay with activity outcomes. The following applies: recombinant CYP, pro-luciferin dealkylation, luminescence, p450-cyp2c19; series mostly up to 57.1 µM.
Chain of Cytochrome P450 2C19 (Homo sapiens) (P33261 whole entry, looked up): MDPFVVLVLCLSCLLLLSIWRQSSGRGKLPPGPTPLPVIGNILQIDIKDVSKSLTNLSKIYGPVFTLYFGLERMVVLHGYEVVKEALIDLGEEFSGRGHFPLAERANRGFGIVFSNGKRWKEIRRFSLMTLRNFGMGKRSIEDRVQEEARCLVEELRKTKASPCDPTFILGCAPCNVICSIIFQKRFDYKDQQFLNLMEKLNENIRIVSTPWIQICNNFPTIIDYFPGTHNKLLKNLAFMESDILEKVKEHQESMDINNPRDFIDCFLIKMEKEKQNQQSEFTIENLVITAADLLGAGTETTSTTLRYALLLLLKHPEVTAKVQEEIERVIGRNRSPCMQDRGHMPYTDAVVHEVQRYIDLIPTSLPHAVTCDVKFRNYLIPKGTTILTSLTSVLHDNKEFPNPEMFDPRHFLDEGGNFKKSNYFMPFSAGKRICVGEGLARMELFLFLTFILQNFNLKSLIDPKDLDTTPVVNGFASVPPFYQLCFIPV
Take `OCCCNCc1ccccn1`: the activity, negative = inhibition was 31.9% [at 11.4 µM] (inactive). Consider `CO[C@]1(C2=NCCN2)COc2ccccc2O1`, for which the AC50 entry was “inactive”.

As for `C#CCOC(=O)Nc1ccc(=O)n(Cc2c(Cl)cccc2Cl)c1`, the AC50 is 1.58 µM (active). Consider `Nc1n[nH]c2ccccc12`, for which the activity, negative = inhibition was -23.5% [at 11.4 µM] (inactive). With `COCCNC(=O)[C@H](C)[C@@H]1C[C@@]1(C)[C@@H](NC(=O)OCc1ccccc1)c1ccccc1`, the AC50 is 3.16 µM (active). Consider `c1ccc(CCNc2ccccn2)nc1`, for which the activity, negative = inhibition was 10.5% [at 11.4 µM] (inactive). For the compound `N#CCCn1c(=O)c(-c2cc(F)cc(F)c2)nc2cnc(N3CCOCC3)nc21`, the AC50 result is “inactive”.

On to `O=C(C/C=N/OCc1ccc(Cl)cc1Cl)c1ccc(Cl)cc1`, for which the AC50 was 0.794 µM (active). On to `O=C(Nc1cccc(OC(=O)c2cccnc2)c1)c1cccnc1`, for which the AC50 entry is “inactive”. With `COCC(=O)N1CCC[C@@]2(CCN(c3ncccn3)C2)C1`, the AC50 entry was “inactive”. For the compound `Nn1c(SCC(=O)N2CCOCC2)nnc1-c1ccccc1Cl`, the AC50 result was “inactive”. The same measure, in the same setting: to `CN(C)c1ncc2nc(-c3cccs3)c(=O)n(C[C@H]3CCCO3)c2n1` belongs “inactive”; to `O=C(Oc1ccccc1)N1CCC2(CC1)CN(c1ccncc1)C2`, 7.94 µM (active). Consider `FC(F)(F)c1ccccc1-n1ccnc1`, for which the AC50 entry is “inactive”.

Take `C#CCCCO/N=C1/[C@H]2O[C@@H]2[C@@H](O)[C@H]2[C@H]1CCn1c(=O)n(C)c(=O)n12`: the activity, negative = inhibition is -3.85% [at 11.4 µM] (inactive). Regarding `O=C(NCc1ccccc1)C(c1cccs1)N(Cc1cccs1)C(=O)c1cnccn1` (stereo not drawn), the AC50 was 3.55 µM (active).

With `C[N+]1(CCCC[N+]2(C)CCCCCCC2)CCCCCCC1`, the activity, negative = inhibition was 34.1% [at 11.4 µM] (inactive).

Take `Cc1c(-c2ccc(O)cc2)nn(-c2ccc(O)cc2)c1-c1ccc(OCCN2CCCCC2)cc1`: the AC50 entry is “inactive”. `COc1cccc(-c2nc(N(C)C)c3ccccc3n2)c1`: the AC50 is 20 µM (active). Consider `O=C(NCCCN1CCN(Cc2ccccc2)CC1)C1CCN(S(=O)(=O)N2CCCC2)CC1`, for which the AC50 result was “inactive”. Regarding `O=C(NCc1ccco1)c1cc(C(=O)C2CC2)c[nH]1`, the AC50 is 25.1 µM (active). `Cc1noc(C)c1-c1cc(N2CCN(C)CC2)ncn1`: the AC50 entry is “inactive”.

As to `CCOc1ccc(N2C(=O)C3C4C=CC(CC4)C3C2=O)c([N+](=O)[O-])c1` (stereo not drawn), the AC50 was 3.98 µM (active). The same measure, in the same setting: to `Cn1c(C(=O)Nc2ccccc2)cc2sccc21` belongs 2.51 µM (active); to `CC(C)=CCC1=C(OCC(=O)O)C(=O)c2ccccc2C1=O`, 1.26 µM (active). For `COc1cc(C)c(Br)cc1S(=O)(=O)NCc1ccccc1`, the AC50 was 4.47 µM (active). For `COc1ccc(/C=N/OCc2nc3c4c(ncn3n2)Oc2ccc3ccccc3c2C4c2ccccc2)cc1` (stereo not drawn), the AC50 was 0.0794 µM (active). On the same count and under the same terms, in the case of `CCCCc1c2ccccc2nc2[nH]c3ccccc3c12` it was “inactive”; in that of `CC(=O)CSc1nnc(Cc2ccc([N+](=O)[O-])cc2)o1`, 7.08 µM (active); in that of `C=CCC(NCc1ccco1)c1ccc(OC)cc1` (stereo not drawn), 5.01 µM (active). Still for that read-out and setting: in the case of `CCC(C)(C)n1nnnc1C(c1cc2cc3c(cc2[nH]c1=O)OCO3)N1CCCCC1` (stereo not drawn) it was 31.6 µM (active); in that of `CCCCCCCCCCCCCCCCCCNC(=O)OC[C@@H](COP(=O)([O-])OCC[n+]1ccsc1)OC`, “inactive”; in that of `Cc1cc(CNC(=O)[C@H]2C[C@@H]2[C@H](NP(=O)(c2ccccc2)c2ccccc2)c2ccccc2)nn1C`, “inactive”. For `O=C(O)[C@H]1CN(CCCP(=O)(O)O)CCN1`, the AC50 entry was “inactive”. Turning to `COC(=O)C(NC(=O)c1ccc(Cl)cc1)(Nc1nc(C)cs1)C(F)(F)F` (stereo not drawn), the AC50 is 5.01 µM (active). As for `O=C1C2Sc3[nH]c(=O)sc3C(c3ccccc3)C2C(=O)N1c1ccc(Cl)cc1` (stereo not drawn), the AC50 was 2.82 µM (active). Turning to `CNc1cc(-c2c(C)noc2C)ncn1`, the AC50 result is “inactive”. With `CNC(=O)NC(=S)NC(=O)c1ccc(OC)cc1`, the AC50 is 14.1 µM (active). For `NOCC(=O)O`, the AC50 entry was “inactive”. `Clc1ccc2c(c1)C=Nc1c(NCc3ccccc3)ncnc1O2`: the AC50 result was “inactive”. As to `CN1CCC2(CC1)CCN(S(=O)(=O)c1ccccc1)CC2`, the AC50 entry was “inactive”. Take `Cc1[nH]n(-c2ccccc2)c(=O)c1CCOC(=O)c1cccc(C(F)(F)F)c1`: the AC50 was 3.55 µM (active). In the case of `CCC(C)NC(=O)C1CCCN(C(=O)NC2CCCCC2)C1` (stereo not drawn), the AC50 was 14.1 µM (active). For the compound `CCc1ccc(N2CC(C)Cn3c2nc2c3c(=O)n(CCN3CCOCC3)c(=O)n2C)cc1` (stereo not drawn), the AC50 entry was “inactive”.

In the case of `O=C(Nc1ccccc1)c1ccccc1CC[N+](=O)[O-]`, the AC50 is 17.8 µM (active). As to `COc1cccc(Nc2ncc3nc(-c4cn(C)c5ccccc45)c(=O)n(CCC#N)c3n2)c1`, the AC50 result is “inactive”.

With `Cc1cc(C)c(O)c(Cc2cccc(Cc3cc(C)cc(C)c3O)c2O)c1`, the activity, negative = inhibition is 8% [at 11.4 µM] (inactive).

`COc1ccccc1C(=O)Nc1cc2c(ccc3ccccc32)oc1=O`: the AC50 result was “inactive”.

Regarding `Cc1cccc(CNc2ncncc2-c2ccc3c(c2)OCO3)c1`, the AC50 was 0.501 µM (active). In the case of `CNC(=S)N1N=C(c2ccc(OC)cc2)CC1c1ccc(N(C)C)cc1` (stereo not drawn), the AC50 was 3.16 µM (active). Consider `Clc1ccc2[nH]cc(-c3nnnn3-c3ccccc3)c2c1`, for which the AC50 is 1.12 µM (active). Take `CC(=O)OC[C@@H]1O[C@H](C/C=N\O[C@@H](C)CN2CCCCc3nc(C)c(C)cc32)C=C[C@@H]1OC(C)=O`: the activity, negative = inhibition is 34.1% [at 11.4 µM] (inactive). In the case of `O=C(N/C(=C/c1cccs1)c1nc2ccccc2[nH]1)c1ccccc1`, the AC50 result is “inactive”. Take `COc1cc(/C=C2\SC(=S)N(Nc3ccccc3)C2=O)cc(OC)c1OC`: the half-maximal activity concentration (AC50) was 11.2 µM (active).

As for `Cc1ccc(N=Nc2ccc(N)cc2C)c(S(N)(=O)=O)c1`, the activity, negative = inhibition was 1.27% [at 11.4 µM] (inactive). Turning to `CN1CCN(c2cc(-c3ccccc3C(F)(F)F)ncn2)CC1`, the AC50 is 10 µM (active).

Regarding `Cn1c(=O)c2c(nc(N3CCN(c4ccccn4)CC3)n2Cc2ccccc2Cl)n(C)c1=O`, the AC50 was 3.16 µM (active). With `Cc1ccc(-c2ccc(/C=N/NC(=S)Nc3ccccc3)o2)cc1[N+](=O)[O-]`, the AC50 was 7.94 µM (active). As to `CCOCC(=O)Nc1c(C(=O)Nc2ccccc2OC)oc2ccccc12`, the AC50 entry is “inactive”. In the case of `Cc1c(C)c(C)c(CC2(C)CSC2)c(CC2(C)CSC2)c1C`, the activity, negative = inhibition is 35.5% [at 11.4 µM] (inactive). `COc1cc2ccccc2cc1C(=O)Nc1ccc(S(=O)(=O)Nc2cc(C)on2)cc1`: the AC50 result was “inactive”. Take `CCC(=O)O[C@@H]1[C@H](C)O[C@H](O[C@H]2[C@@H](N(C)C)[C@H](O)[C@@H](O[C@@H]3[C@@H](CC=O)C[C@@H](C)[C@@H](O)/C=C\C=C/C[C@@H](C)OC(=O)C[C@@H](OC(=O)CC)[C@H]3OC)O[C@H]2C)C[C@]1(C)O`: the AC50 entry was “inactive”. On the same count and under the same terms, in the case of `Nc1ccc(-c2sc(N)nc2-c2ccccc2)cc1` it was 7.94 µM (active). `O=C(Nc1ccc2nc(SCc3ccc(Cl)cc3)sc2c1)c1ccccc1C(=O)N1CCOCC1`: the AC50 was 3.98 µM (active).

For the compound `O=P(Cc1cc[n+]([O-])cc1)(c1ccccc1)c1ccccc1`, the AC50 was 15.8 µM (active). `NC/C=C\C(=O)O`: the AC50 entry was “inactive”. `CCc1cc2c(=O)c(-c3cnn(-c4ccccc4)c3)coc2c(CN2CCOCC2)c1O`: the AC50 was 20 µM (active). The same measure, in the same setting: in the case of `CS(=O)(=O)c1ccccc1COC(=O)Nc1ccc(Cl)cc1` it was 2.51 µM (active); in that of `CN(C)c1ccc(-c2cncnc2Nc2ccccc2)cc1`, 0.316 µM (active). `CC[C@@H](CS(=O)(=O)O)[N+](=O)[O-]`: the activity, negative = inhibition was 45% [at 11.4 µM] (inactive).

For `CN(C)CC/C=C1\c2ccccc2COc2ccccc21`, the AC50 result was “inactive”. Still for that read-out and setting: in the case of `COc1ccc([C@@H]2CC(=O)c3c(O)cc(O)cc3O2)cc1O` it was 5.01 µM (active); in that of `Cc1nn(C)c(Oc2cccc(Cl)c2)c1C=O`, 6.31 µM (active); in that of `O=C(O)c1ccccc1-c1ccc(/C=c2\sc3nc4cc(Br)cnc4n3c2=O)o1`, 35.5 µM (active). Turning to `Cc1ccccc1S(=O)(=O)O[C@@H]1NS(=O)(=O)c2ccccc21`, the activity, negative = inhibition was 24% [at 11.4 µM] (inactive). `Cc1ccc(OCC(=O)Nn2cnc3ccccc32)cc1`: the AC50 is 20 µM (active). Regarding `Cc1nn(C)c(C)c1CNC(=O)c1cnn2c1NC(c1ccccc1)CC2C(F)(F)F` (stereo not drawn), the AC50 entry was “inactive”. For `COc1cc2nc(N3CCN(C(=O)[C@@H]4CCCO4)CC3)nc(N)c2cc1OC`, the AC50 entry is “inactive”.

With `C[C@@H](C[N+](C)(C)C)OC(N)=O`, the AC50 entry was “inactive”. In the case of `CC(=O)Nc1ccc2c(c1)OCCOCCOc1cc(NC(C)=O)ccc1OCCOCCOCCO2`, the AC50 result is “inactive”. Same read-out and setting: in the case of `COc1cccc(-c2cc(C(F)(F)F)n3ncc(S(=O)(=O)c4ccccc4)c3n2)c1` it was “inactive”. Consider `CCc1cc2c(=O)[nH]cnc2s1`, for which the AC50 result was “inactive”. For `CCc1cc2c(NCCO)ncnc2s1`, the AC50 entry is “inactive”. The same measure, in the same setting: in the case of `CCc1cc2c(NCc3ccco3)ncnc2s1` it was 4.47 µM (active); in that of `Nc1ccccc1S(N)(=O)=O`, “inactive”. As to `Cc1nc(N/N=C/c2ccccc2)nc(N(C)c2ccccc2)c1[N+](=O)[O-]`, the AC50 result was “inactive”. For `Cc1ccc2nc(N/N=C\c3cccc(C)n3)cc(C)c2c1`, the activity, negative = inhibition was -12.3% [at 11.4 µM] (inactive). With `Cc1ccc2nc(N/N=C/c3ccccc3C#N)nc(-c3ccccc3)c2c1`, the half-maximal activity concentration (AC50) was 10 µM (active). Same read-out and setting: in the case of `Cc1noc(C)c1C(=O)N1CCC2(CCCN(c3ccccc3)C2)CC1` it was “inactive”; in that of `Cc1cccc(N2CCN(C(=O)CSCc3c(C)noc3C)CC2)c1C`, 17.8 µM (active); in that of `Cc1ccc(NC(=S)Nc2nc(CC(=O)Nc3ccccc3)cs2)cc1`, 3.98 µM (active). `COCCn1c(=O)c(-c2cccc(C#N)c2)nc2cnc(N3CCOCC3)nc21`: the AC50 entry is “inactive”. As for `COc1ccc(C(=O)Nc2scc(-c3ccc(Cl)cc3Cl)c2C(N)=O)cc1`, the AC50 was 1.26 µM (active). For `NC(=O)OC[C@H](O)COc1ccc(Cl)cc1`, the AC50 entry is “inactive”. Still for that read-out and setting: in the case of `CC(C)COc1ccc(C(=O)Nc2scc(-c3ccc(Cl)cc3Cl)c2C(N)=O)cc1` it was 2.82 µM (active); in that of `Cc1nc2cnc(N(C)C)nc2n(Cc2ccc(F)cc2)c1=O`, 1.58 µM (active).

As for `COc1ccccc1NC(=O)Nc1nc(-c2cccnc2)nc2ccccc12`, the AC50 entry was “inactive”. Take `COCC(=O)N1CCC[C@@]2(CCN(Cc3ccc(C#N)cc3)C2)C1`: the AC50 result is “inactive”.
